# Screening results deposited in PubChem by National Center for Advancing Translational Sciences (NCATS).
# DRD3 agonist = qHTS of D3 Dopamine Receptor Agonist: qHTS | D(3) dopamine receptor (Homo sapiens), P35462 | D3R DiscoveRx beta-arrestin cells, luminescence, 90 min | max activation, % | 0.58% of 410,000 active | AID 652048, 2013; in the data active = max activation above about 30%
# Target sequence (P35462 whole entry, looked up): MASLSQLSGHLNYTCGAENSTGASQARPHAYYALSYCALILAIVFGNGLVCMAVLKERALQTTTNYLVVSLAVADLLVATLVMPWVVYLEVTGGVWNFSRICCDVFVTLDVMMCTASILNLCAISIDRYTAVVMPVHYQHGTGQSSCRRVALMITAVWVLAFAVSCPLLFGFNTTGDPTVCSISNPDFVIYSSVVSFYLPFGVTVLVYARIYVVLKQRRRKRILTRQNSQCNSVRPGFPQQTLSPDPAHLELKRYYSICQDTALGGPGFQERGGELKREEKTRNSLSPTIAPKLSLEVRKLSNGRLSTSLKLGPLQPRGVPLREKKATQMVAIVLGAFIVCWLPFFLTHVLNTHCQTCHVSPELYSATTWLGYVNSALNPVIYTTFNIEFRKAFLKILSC
#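 Agonist-mode cell screen: cells plated at 1500/well and incubated overnight at 37 °C, then exposed to library compounds for 90 min at 37 °C. Detection reagent was added for 30–60 min at room temperature, and luminescence was read.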
# IL-1B inflam inh = qHTS for Inhibitors of Inflammasome Signaling: IL-1-beta AlphaLISA Primary Screen; THP-1 LPS/ATP IL-1B secretion, AlphaLISA, 16 h; hits give low values; activity change, % at 57.5 µM; 4.7% of 360,000 active; in the data active = activity change below about -50%; inconclusive = mostly about -30% to -49%
#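 THP-1 cells pretreated 1 hr with compounds (up to 57.5 uM final), then stimulated with LPS (250 ng/mL final) plus ATP (1.25 mM final); secreted IL-1B measured by AlphaLISA after 16 hr, decreased signal indicating inhibition.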
# ClpP mod = qHTS Assay for Activators of ClpP; purified B. subtilis ClpP, FRET peptide cleavage, 20 min; Potency, µM (top dose mostly 57.5 µM); 1.9% of 340,000 active; active = well fitted falling curve with a large enough effect; inconclusive = small, poorly fitted or top-dose-only effect; inactive = no such curve, though single readings can be large or run the other way; also: the source files actives as falling curves though it sought activators and does not explain the sign; nearly all actives have a fitted effect of over 65% in size
# Target sequence (P80244 whole entry, looked up): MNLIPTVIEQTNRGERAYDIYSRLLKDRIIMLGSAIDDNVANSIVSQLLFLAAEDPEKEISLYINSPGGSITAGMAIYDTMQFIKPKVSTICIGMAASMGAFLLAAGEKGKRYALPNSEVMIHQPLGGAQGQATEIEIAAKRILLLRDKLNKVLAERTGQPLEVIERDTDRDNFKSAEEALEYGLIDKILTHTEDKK
#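 ClpP 10 microg/mL final, pH 8 Tris/KCl buffer with BSA, glycerol, Tween-20; compound pinned in; FRET-FV substrate; RT 20 min; Ex320/Em430; ΔFRET vs ADEP 5.8 microM, DMSO, no enzyme.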
# DT40 TDP1 CPT = qHTS for Inhibitors of human tyrosyl-DNA phosphodiesterase 1 (TDP1): qHTS in cells in presence of CPT | chicken DT40 Tdp1-/-;hTDP1 cells + 20 nM CPT, ATP luminescence, 48 h | Potency, µM (titrated, usually from 46.2 µM), actives largely listed as inhibitors | 12% of 420,000 active | AID 686979, 2013; also: nearly all actives have a fitted effect of over 55% in size
#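 Chicken DT40 Tdp1-/- cells stably complemented with human TDP1 were seeded at 400 cells/well in medium containing 20 nM camptothecin, exposed to pin-transferred compounds, and grown at 37 °C for at least 48 hr. Viability was read as ATP luminescence.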
# DRD3 antagonist = qHTS of D3 Dopamine Receptor Antagonist: qHTS; D(3) dopamine receptor (Homo sapiens), P35462; D3R cells, DiscoveRx beta-arrestin luminescence, antagonist mode; hits give low values; max response, negative = inhibition, %; 2.5% of 360,000 active; AID 652054, 2013; in the data active = max response below about -50%; inconclusive = no clear call, values can overlap the other calls
#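 Cells plated overnight at 1500 cells/well, then exposed to library compounds with dopamine controls for 90 minutes at 37 degrees C. DiscoveRx reagent added for 30–60 minutes at room temperature; luminescence read, quantitative HTS format.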
# TDP1 cell noCPT = qHTS for Inhibitors of human tyrosyl-DNA phosphodiesterase 1 (TDP1): qHTS in cells in absence of CPT; Potency, µM (titrated, usually from 46.2 µM), hits mostly inhibitors; 15% of 420,000 active; DT40 Tdp1-/- hTDP1 cells, no CPT, ATP luminescence, 48 h; also: nearly all actives have a fitted effect of over 55% in size
#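 Readout: luminescence from CellTiter-Glo after 30 min in the dark at RT. Cells: DT40 Tdp1-/- with stable hTDP1, 400/well. Exposure: compounds alone, ≥48 hr, 37 °C.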
# Hits are given with their value; – = inactive; ? = inconclusive; · = not tested or not shown. An excerpt weighted towards active compounds, which were near 21% of everything screened. Unless noted, calls follow the shape of the dose curve; as a rule, active = well fitted inhibition curve with a large enough effect; inconclusive = small, poorly fitted or top-dose-only effect; inactive = flat fitted curve, though single readings scatter.
SMILES,DRD3 agonist,IL-1B inflam inh,ClpP mod,DT40 TDP1 CPT,DRD3 antagonist,TDP1 cell noCPT
CC1(c2ccccc2)NC(=O)N(CC(=O)Nc2ccccc2C(=O)N2CCCCC2)C1=O (centres undefined),–,–,–,–,–,–
Cc1ccccc1NC(=O)Cc1nc(COC(=O)c2cc(Cl)ccc2O)cs1,–,–,–,–,–,–
CN(c1ccc(F)cc1)S(=O)(=O)c1ccc(Cl)c(C(=O)NCC(c2ccco2)N2CCCCC2)c1 (centres undefined),–,–,–,2.31µM,–,2.31µM
COc1ccc(NC(=O)c2ccc3c(c2)sc2nc(-c4ccc(OC)cc4)cn23)cc1,–,·,?,–,·,–
Cc1cc(=O)[nH]c(SCc2cccc3cccnc23)n1,–,–,·,–,–,–
COc1ccc(-c2cc(C(=O)Nc3ccccc3N3CCOCC3)c3ccccc3n2)cc1OC,–,-51.8,·,7.31µM,–,4.61µM
CCc1ccc(NC(=O)Nc2cnccn2)cc1,–,–,–,?,–,–
CCCC(=O)N(c1ccc2oc3c(c2c1)CCCC3)S(=O)(=O)c1ccc(CC)cc1,–,·,–,·,·,·
O=c1[nH]c(C2CCN(S(=O)(=O)c3ccc4c(c3)OCCO4)CC2)nc2c1nnn2Cc1ccc(F)cc1,–,–,·,?,–,–
CCOC(=O)c1c(NC(=S)NCC2CCCO2)sc(C)c1C (centres undefined),–,–,·,–,–,?
S=C(Nc1ccccc1)Nc1ccc(Cl)cc1Cl,–,–,–,18µM,?,?
CCCOc1c(Cl)cc(C(=O)N(Cc2cccc(OC)c2)C2CCS(=O)(=O)C2)cc1Cl (centres undefined),–,·,–,?,·,?
CCOC(=O)C1(CCOC)CCN(C/C=C/c2ccccc2OC)CC1,–,–,–,10µM,-71,10µM
CCOC(=O)CSc1nc2ccc(NC(=O)CSc3nnnn3Cc3ccccc3)cc2s1,–,–,–,–,–,–
O=c1c2ccccc2cnn1-c1nc2ccccc2[nH]1,–,–,?,4.1µM,–,3.7µM
CC1(C)SC(=S)N(/N=C/c2ccccc2)C1N(O)C(=O)Nc1ccc([N+](=O)[O-])cc1 (centres undefined),–,?,–,16.4µM,-56.1,18.4µM
CCCNc1c(N)n(-c2ccccc2)c(=O)[nH]c1=O,–,–,?,?,–,16µM
CC(=O)Nc1nc2ccccc2n1Cc1ccccc1C,–,?,–,9.2µM,–,13µM
COC(=O)c1ccc(C)c(NC(=O)c2nn(C)c(=O)c3ccccc23)c1,–,–,–,–,–,–
CCc1ccc(C(=O)NNc2ccc(Cl)cc2)cc1,–,–,–,–,–,–
COc1ccc(NS(=O)(=O)c2ccc3nc(COc4ccc5ccccc5c4)[nH]c3c2)cc1,–,-67,?,18µM,?,?
CCCCCn1c(=N)n(CC(O)COc2cccc(C)c2)c2ccccc21 (centres undefined),–,·,–,2.9µM,·,2.1µM
COc1ccc(C(=O)NCCCNc2nc3cc(C)cc(C)c3cc2C#N)cc1,–,–,–,?,–,20.6µM
O=C1C(Cl)=C(NCCN2CCCCC2)C(=O)c2ccccc21,–,-100.7,–,4.11µM,-63.2,?
COc1ccc(CCNC(=O)CCS(=O)(=O)c2ccc3c(c2)NC(=O)C(C)S3)cc1OC (centres undefined),–,–,–,–,–,–
SMILES,DRD3 agonist,IL-1B inflam inh,ClpP mod,DT40 TDP1 CPT,DRD3 antagonist,TDP1 cell noCPT
N#Cc1c(NC(=O)CSc2nc(N)cc(=O)[nH]2)sc2c1CCCCCC2,–,–,–,?,–,?
CC(=O)Nc1cc2c(cc1Br)-c1ccccc1C2,–,–,–,–,–,–
COc1ccccc1NC(=O)C1CCN(c2ncnc3c2nc2n3CCCCC2)CC1,–,?,–,23µM,–,18µM
CCc1nc2ccccc2c(C(=O)OCC(=O)NC(=O)c2cccn2C)c1C,–,–,–,?,–,?
Cc1nc(NC(=O)c2ccccc2)sc1C1(C)CC(c2ccccc2F)=NO1 (centres undefined),–,–,–,–,–,–
CCNC(=S)N(CCc1c(C)[nH]c2ccc(Cl)cc12)Cc1cccnc1,–,-87,·,?,–,?
CC(/C=N/NC(=O)c1cc(-c2ccc(C)s2)[nH]n1)=C\c1ccccc1,–,–,·,8.2µM,–,2.6µM
Cc1nc2cncnc2n(Cc2ccccc2)c1=O,·,·,·,–,·,–
COc1cccc(OC)c1NC(=O)c1nc2c(nnn2Cc2ccccc2Cl)c(=O)[nH]1,–,–,–,–,–,–
CCC(C)Nc1nc(N)c([N+](=O)[O-])c(Nc2ccccc2OC)n1 (centres undefined),–,-88,·,?,–,?
O=S(=O)(Nc1ccc(Br)cc1F)c1ccc2nc(-c3ccccc3)[nH]c2c1,–,·,–,–,·,?
CCc1ccc(S(=O)(=O)c2nnn3c2nc(NCc2cccc(OC)c2)c2cc(Cl)ccc23)cc1,–,·,–,?,·,?
CCOc1c(Cl)cc(C(=O)N(Cc2ccc(N(C)C)cc2)Cc2ccco2)cc1Cl,–,·,–,23.1µM,·,13µM
O=C(Nc1ccccc1F)Nc1ccccc1Br,–,–,–,–,–,?
CCc1nnc(NS(=O)(=O)c2ccc(NC(=O)/C=C/c3ccc(OC)cc3OC)cc2)s1,–,–,–,–,–,–
COc1cc(C(O)c2nc(-c3ccc(C)c(C)c3)cs2)ccc1F (centres undefined),–,–,–,?,–,?
Cc1nc2c(C(=O)NCCC(C)C)cnn2c(C)c1Cc1c(F)cccc1Cl,–,·,–,21µM,·,23µM
CCOc1ccccc1OCc1nn2c(COc3ccccc3)nnc2s1,–,–,–,16µM,–,13µM
CCCCCCCNC(=O)C1(CC2CC(c3cccc(Br)c3)=NO2)CCN(C(=O)Cc2ccc(F)cc2)CC1 (centres undefined),–,-59,–,?,–,16µM
COc1ccc(NS(=O)(=O)c2ccc(C(=O)N3CCC(C)CC3)cc2)cc1,–,–,·,23µM,–,?
CC(C(=O)Nc1ccccc1C(F)(F)F)n1nc(-c2ccccc2)c2c(c1=O)CCCC2 (centres undefined),–,·,–,?,·,16µM
CN(C)S(=O)(=O)c1ccc(Cl)c(C(=O)Nc2nc3ccccc3[nH]2)c1,–,–,·,–,–,–
COc1ccc(OC)c(NC(=O)c2cc3cc(C)ccc3n2C)c1,–,·,–,?,·,?
